# Assay outcomes (PubChem)
# Fluorescein autfl – compound autofluorescence in fluorescein spectral region. Compound autofluorescence, 480/540 nm, fluorescein-equivalent; stronger effect = higher value. max fluorescein-equivalent concentration, M. 59,000 tested, 0.91% active; in the data active = max fluorescein-equivalent concentration above about 10 nM; inconclusive = between about 1.1 nM and that limit
#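 Autofluorescence profiling; 100 mM Tris, pH 8.0; incubation 15 min at RT; ex/em 480/540 nm; result as fluorescein-equivalent concentration.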
# Rhodamine fluor – compound fluoresces in the rhodamine spectral region; Rhodamine-region fluorescence, 547/598 nm, Tris buffer; stronger effect = higher value; max dye-equivalent concentration, M; 59,000 tested, 0.05% active; in the data active = max dye-equivalent concentration above about 11 nM; inconclusive = between about 1.1 nM and that limit
#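 Intensities are converted to rhodamine-equivalent concentration using a six-point rhodamine standard on each plate. Compounds sit 15 min at room temperature in 100 mM Tris buffer, pH 8.0; read uses the 547/598 nm excitation/emission pair.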
# A488 fluor – compound autofluorescence in A488 spectral region. compound autofluorescence, A488 spectral region, dye equivalency; Compound Type: qHTS ECL - MLSMR. max dye equivalency, M. 59,000 tested, 0.1% active
#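 Autofluorescence read at ex 480/em 540 nm after 15 min RT in 100 mM Tris pH 8.0; compound signal normalized to A488 standard series on each plate, reported as dye-equivalent concentration at each test concentration.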
# A647 autofl – A647 region autofluorescence; Compound fluorescence, A647 channel (570/671 nm), Tris buffer; max dye-equivalent concentration, M; 59,000 tested, under 10 active; AID 592;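 note: values scaled relative to a standard on each plate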
#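 Spectral profiling of library compounds in pH 8.0 Tris: 15 min room-temperature incubation, single ex/em pair (570/671 nm), response normalized to Alexa 647 equivalents.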
# Texas Red fluor – compound fluoresces in the Texas Red spectral region | Compound fluorescence, Texas Red channel, 547/618 nm; stronger effect = higher value | max dye-equivalent concentration, M | 59,000 tested, 0.06% active; in the data active = max dye-equivalent concentration above about 10 nM; inconclusive = between about 1.1 nM and that limit
#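 Texas Red-region profiling: compounds in 100 mM Tris pH 8.0 were read at 547/618 nm after 15 min at room temperature. Intensities were normalized against a six-point Texas Red standard series to give dye-equivalent concentration.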
# Resorufin autofl – compounds fluorescent in resorufin spectral region; Compound fluorescence, resorufin region 547/598 nm, buffer; stronger effect = higher value; max dye-equivalent concentration, M; 59,000 tested, 0.04% active
#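 Dye-equivalent concentration values derive from comparing each well's 547/598 nm fluorescence against resorufin standards included on every plate. Incubation was 15 min at room temperature in 100 mM Tris, pH 8.0.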
# An asterisk follows results filed as active; i = inactive; ? = inconclusive; ! = not active in a repeat. In the library only some 0.9% were active in any assay of this set; here they are far more common. Unless noted, the rule behind the calls is not given here.
SMILES,Fluorescein autfl,Rhodamine fluor,A488 fluor,A647 autofl,Texas Red fluor,Resorufin autofl
CC(=O)OC(C)(C)N=Nc1ccc(Br)cc1,i,i,i,2.1e-08,i,i
CNC(=O)[C@@H]1O[C@@H](n2cnc3c(N)ncnc32)[C@@H](O)[C@H]1O,?,i,i,4.1e-09,?,i
Cc1ccc2c(c1)c(C)c(C)n2CC(O)CN1CCOCC1 (stereo not drawn),1.4e-08M*,1.2e-08M*,i,3.9e-08,6.4e-08M*,?
N[C@@H](C(=O)O)[C@H](O)C(=O)O,?,i,i,3.7e-09,?,i
O=c1c2ccccc2oc2cc(O)c([C@@H]3COC[C@@H](CO)[C@@H](O)[C@@H](O)[C@H]3O)c(O)c12,?,i,i,1.5e-08,i,i
CCN[C@@H]1C[C@H](N)[C@H](O[C@H]2OC(CN)=CC[C@H]2N)[C@@H](O)[C@H]1O[C@H]1OC[C@@](C)(O)[C@@H](NC)[C@@H]1O,2.4e-08M*,i,i,1e-09,i,i
COc1cccc(Nc2ncc3nc(-c4ccc(Cl)cc4)c(=O)n(C[C@H]4CCCO4)c3n2)c1,i,i,i,1e-09,i,i
Cn1c(CN2CCOCC2)c(C#N)c2ccccc21,?,i,i,1e-09,i,i
O=C(c1ccco1)[C@@H]1[C@@H]2C(=O)N(c3ccc(Br)cc3)C(=O)[C@@H]2C2c3ccccc3C=CN21 (stereo partly drawn),?,i,i,4.2e-09,?,i
N#CC1=C(N)C(C#N)(C#N)C(c2ccc[nH]2)C2CCCC=C12 (stereo not drawn),1.3e-08M*,i,i,1e-09,i,i
C=CCn1c(=S)[nH]c2nc3c(cc2c1=O)CCCC3,i,i,i,2e-09,i,i
CCN1C(=O)c2cccc3c(NC(=O)c4ccc5c(c4)OCCO5)ccc1c23,5.5e-08M*,i,?,2.6e-09,i,i
c1ccc2[nH]c(CN3CCCCCC3)nc2c1,?,i,i,4.5e-08,i,i
CCCCNC(=O)C(C#N)c1nc2ccccc2nc1N1CCN(Cc2ccc3c(c2)OCO3)CC1 (stereo not drawn),?,i,i,1e-09,i,i
CCOC(=O)c1ccc2[nH]cc(C(C)=O)c(=O)c2c1,2.2e-08M*,i,i,1.1e-08,i,i
Cc1cccc(C)c1NC(=O)CN1CCN(CCCC(c2ccc(F)cc2)c2ccc(F)cc2)CC1,1e-08M*,i,i,4.4e-09,i,i
O=C(O)CCCNc1cc(N2CCC3(CC2)OCCO3)c2noc3c2c1C(=O)c1ccccc1-3,1.3e-08M*,?,i,3.5e-08,1e-08M*,?
CC(=O)[C@H]1[C@H]2[C@H](C(=O)[C@@H]3OC[C@H]2O3)[C@@H]2c3ccccc3C=CN12,?,i,i,1.6e-08,i,i
COc1ccccc1NC(=O)c1cc2ccccc2o/c1=N\O,?,i,i,4.4e-08,i,i
O=C(NC12CC3CC(CC(C3)C1)C2)c1cnccn1,1.1e-08M*,i,i,1.8e-09,?,i
CCOC(=O)C1=C(CSc2nc3c(cc2C#N)CN(C)CC3)OC(N)=C(C#N)C1c1ccccc1 (stereo not drawn),3.4e-08M*,i,i,1e-09,i,i
CC[C@@H]1CN2CCc3cc(OC)c(OC)cc3[C@H]2C[C@@H]1C[C@@H]1NCCc2cc(OC)c(OC)cc21,?,i,i,6.5e-08,i,i
N[C@H](Cc1cccc(-c2ccccc2CP(=O)(O)O)c1)C(=O)O,?,i,i,1.1e-08,i,i
CN(C)CC[C@H](c1ccc(Cl)cc1)c1ccccn1,1.3e-08M*!,i,i,9.6e-09,?,i
CCN1CC=C2C(C#N)=C(N)C(C#N)(C#N)C(CCc3ccccc3)C2C1 (stereo not drawn),1.3e-07M*,i,?,1e-09,i,i
SMILES,Fluorescein autfl,Rhodamine fluor,A488 fluor,A647 autofl,Texas Red fluor,Resorufin autofl
COC(=O)N1CCC2(CCN(C(=O)Nc3ccc(OC)cc3)CC2)CC1,1.5e-08M*,i,i,2.1e-08,i,i
COc1ccccc1CN1CCC2(CC1)CCN(C(=O)c1ccncc1)CC2,1.1e-08M*,i,i,2.3e-09,i,i
CCCCOc1ccc(-c2c(C#N)c(N)nc(SCC(N)=O)c2C#N)cc1,1e-08M*,?,i,3.5e-08,?,i
CCCCOc1ccc(C2C3CN(C(=O)OCC)CC=C3C(C#N)=C(N)C2(C#N)C#N)cc1OC (stereo not drawn),?,i,i,1.2e-09,i,i
Cc1cn([C@H]2C=C[C@H](CO)O2)c(=O)[nH]c1=O,?,i,i,4.6e-09,?,i
NC[C@@H]1O[C@@H](O[C@H]2[C@@H](O)[C@H](O[C@@H]3[C@H](O)[C@H](N)C[C@H](N)[C@H]3O[C@@H]3O[C@@H](CO)[C@H](O)[C@H](O)[C@@H]3N)O[C@H]2CO)[C@H](N)[C@H](O)[C@@H]1O,i,i,i,8.5e-09,?,i
CN1CCc2c(sc(/N=C/c3cccs3)c2C(N)=O)C1,1.1e-08M*,i,i,1.6e-09,?,i
O=C(c1cnn2c(C(F)(F)F)cc(-c3ccc4c(c3)OCO4)nc12)N1CCCCC1,i,i,i,3.3e-08,i,i
Cc1oc(C)c2c(=O)ccc3c(c12)OC(N)=C(C#N)C3c1ccccc1 (stereo not drawn),1.1e-08M*,i,i,1e-09,i,i
Cc1cc(C)c(S(=O)(=O)N(CC(=O)N2CCOCC2)C2CCCCC2)c(C)c1,i,i,i,1e-09,i,i
Cc1nc2nc(-c3cccs3)cn2nc1C,6e-08M*,i,?,3.1e-09,i,i
CCNc1ncc2nc(-c3cccs3)c(=O)n(CCC#N)c2n1,1.4e-08M*,i,i,1e-09,i,i
Cc1ccc(-c2c3c(=O)n(C)c(=O)n(C)c3c3nnc4ccccc4n23)cc1,1.1e-07M*,i,?,9e-09,i,i
CN1CC=C2C(C#N)=C(N)C(C#N)(C#N)C(c3cccc(Cl)c3Cl)C2C1 (stereo not drawn),3.9e-08M*,i,?,1.1e-09,?,i
COc1ccc(NC(=O)N2CCC3(CC2)CCN(C(=O)c2ccncc2)CC3)cc1,i,i,i,1e-09,i,i
Cc1cccn2c(=O)c3cc(C#N)c(=NC(=O)c4ccncc4)n(CCCOC(C)C)c3nc12,1.7e-08M*,i,i,3e-09,?,i
CCOC(=O)N1CCN(c2cc(NCCC(=O)O)c3c4c(onc24)-c2ccccc2C3=O)CC1,8e-08M*,?,?,3.6e-08,?,i
